Source: PubChem BioAssay (Johns Hopkins Ion Channel Center)
Sampled rows, rich in hits. Any-hit rate of the full collection: about 2.3%.
CHT inh – human CHT choline transport inhibition | B-score at 10 µM | 310,000 compounds, 0.86% hits | CHT-expressing cells, membrane potential dye, choline response; hits give low values | Q9GZV3 | AID 488975;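 active = B-score over 3 SD under the library average, and starting fluorescence ratio not unusually high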;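 note: choline stimulus applied at its EC90 after an EC20 pre-addition; B-score computed on integrated fluorescence ratio after choline addition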
Target sequence (Q9GZV3 whole entry, looked up): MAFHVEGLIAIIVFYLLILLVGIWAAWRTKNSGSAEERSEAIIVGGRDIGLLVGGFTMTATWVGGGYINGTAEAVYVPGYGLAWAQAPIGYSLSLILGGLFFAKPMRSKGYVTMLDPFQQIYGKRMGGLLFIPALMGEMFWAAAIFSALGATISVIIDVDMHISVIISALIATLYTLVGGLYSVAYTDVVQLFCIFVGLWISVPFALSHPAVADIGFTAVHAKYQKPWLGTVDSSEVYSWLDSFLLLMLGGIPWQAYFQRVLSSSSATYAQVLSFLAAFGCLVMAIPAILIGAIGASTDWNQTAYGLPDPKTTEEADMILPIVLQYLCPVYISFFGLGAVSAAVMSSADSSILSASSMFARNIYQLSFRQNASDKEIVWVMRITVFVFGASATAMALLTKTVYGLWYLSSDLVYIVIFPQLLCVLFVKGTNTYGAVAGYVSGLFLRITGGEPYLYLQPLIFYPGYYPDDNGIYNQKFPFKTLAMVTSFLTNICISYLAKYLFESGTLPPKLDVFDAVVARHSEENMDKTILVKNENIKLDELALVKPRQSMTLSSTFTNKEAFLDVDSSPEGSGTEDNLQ
TMEM16A act – mouse TMEM16A channel activation, primary screen; B-score at 10 µM; 340,000 compounds, 0.3% hits; AID 623877; Q8BHY3; HEK293 TMEM16A/YFP-H148Q/I152L, iodide quench fluorescence; hits give low values;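 active = fluorescence-ratio B-score plate-corrected deviation score at least 3 library SD below zero, with starting fluorescence score within 5 deviations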;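 note: channel opened by trigger with iodide after compound preincubation; score built on the fluorescence ratio of max minus min over baseline; more negative score means more quench and so TMEM16A activation or potentiation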
CHT PAM – human CHT allosteric activation. Q9GZV3. CHT-expressing cells, membrane potential dye, choline EC20; hits give high values; LV-AA mutant CHT in HEK293 cells. B-score at 10 µM. 310,000 compounds, 0.49% hits;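 active = initial fluorescence not abnormally high and integrated response B-score, plate-corrected, over 3 SD above library mean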
ANO1 block – blocks the mouse calcium-activated chloride channel TMEM16A; Q8BHY3; HEK293 TMEM16A/YFP iodide influx fluorescence, ionomycin; normalized B-score (activity score, 25-100; higher = stronger inhibition) at 10 µM; 310,000 compounds, 1.2% hits; AID 588511;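 active = ratio plate-corrected score three or more library SD toward inhibition, starting fluorescence score within five deviations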;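 note: score derived from kinetic fluorescence span divided by baseline fluorescence per well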
CHT activ conf – human CHT activation, confirmatory screen; shares compounds with CHT PAM; 2,500 compounds, 91% hits; CHT-expressing cells, membrane potential dye fluorescence (FDSS); % of choline EC20–EC90 response window; HEK293 expressing CHT LV-AA mutant; choline added at its EC20; AID 504833; activation, % at 10 µM;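 active = primary screen active, with duplicate mean activation above negative control mean plus 3 SD, cut at about 11% in these data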
HEK293 MP dye – counter-screen for CHT activators: effect in parental HEK293 cells. shares compounds with CHT PAM. membrane potential dye fluorescence (FDSS); measured after EC20 choline addition. ratio readout change at 10 µM, hits read low. 2,500 compounds, 62% hits. AID 623908;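 active = duplicate-averaged ratio beyond 3 SD from buffer wells, up or down, though filed actives are nearly all decreases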
* marks the source's active call; other numbers are inactive results; i = inactive; · = not tested or not shown.

SMILES | CHT inh | TMEM16A act | CHT PAM | ANO1 block | CHT activ conf | HEK293 MP dye
NC(=O)c1ccccc1NC(=O)CCc1ccccc1 | i | i | i | i | · | ·
Cc1ccc(Cc2nnc(SCC(=O)Nc3ccccc3Cl)[nH]c2=O)cc1 | i | i | i | i | · | ·
Cc1ccccc1Oc1nc2c(C)cccn2c(=O)c1/C=C(\C#N)C(=O)NC1CCS(=O)(=O)C1 (stereo unspecified) | i | i | i | i | · | ·
O=C(CSc1nc(-c2ccc(F)cc2)cs1)NCC1CCCO1 (stereo unspecified) | · | i | · | · | · | ·
CCOC(=O)c1c(-c2ccccc2)csc1NC(=O)CSc1nncs1 | i | i | i | i | 28* | i
C(=N\Nc1ccc2nncn2n1)/c1ccccn1 | i | i | i | i | 24* | -54*
COc1ccc(C[C@H]2CN3C(=NC[C@@H]3C)N2CCNC(=O)CCC2CCCCC2)cc1 | i | i | i | i | 4 | i
CC(=O)Oc1ccc2nc(-c3ccc(Br)o3)oc(=O)c2c1 | i | i | i | i | · | ·
CCn1cc(C2=NCCO2)c2ccccc21 | i | i | 9.4* | i | 43* | -44*
COc1ccc(N2CCN(C(=O)C3CCCN(c4ncnc5c4nc4n5CCCCC4)C3)CC2)cc1 (stereo unspecified) | i | i | i | i | · | ·
COC(=O)c1cc2c(C)[nH]c(C)c2cc(C(=O)OC)c1=O | i | i | i | i | 30* | -45*
Cc1nn(C)c(Cl)c1CN1CCCC(CO)(Cc2ccccc2)C1 (stereo unspecified) | i | i | i | i | · | ·
Cc1cc(=O)n2c3ccccc3n(CC(O)CN3CCCCC3)c2c1C#N (stereo unspecified) | i | i | 7.3* | i | 27* | -44*
CCN1CCN(CCCNC(=O)c2ccc3c(c2)NC(=O)c2ccccc2S3)CC1 | i | i | i | i | · | ·
CCC(Sc1ccccn1)C(=O)Nc1cccc([N+](=O)[O-])c1 (stereo unspecified) | i | i | i | i | · | ·
CSc1ccc(-c2sc(Nc3ccccc3)n[n+]2-c2ccccc2)cc1 | i | i | 8.2* | i | 15* | i
Cc1ccn2cc(CCNS(=O)(=O)c3ccc4c(c3)OCCO4)nc2c1 | i | i | i | i | 25* | i
COc1ccc(CNCCc2ccccc2)cc1OCC(N)=O | i | i | i | i | · | ·
CCN(CC)C(=O)CSc1nc(OC)cc(=O)[nH]1 | i | i | i | i | · | ·
Cc1cc(C(=O)N2CCCC(N3CCN(Cc4ccc5c(c4)OCO5)CC3)C2)n[nH]1 (stereo unspecified) | i | i | i | i | · | ·
COc1ccc(C(=O)CSC2=C(C#N)C3(CCCCC3)C(C#N)=C(N)N2)cc1 | i | i | i | i | · | ·
COc1cc(Nc2c3c(nc4ccccc24)CCC3)cc(OC)c1OC | i | i | i | i | 36* | -36*
CN1Cc2c(N3CCOCC3)nc3sc(C#N)c(N)c3c2CC1(C)C | i | i | i | i | 50* | -55*
CN1CCN(c2ccc([N+](=O)[O-])cc2NC(=O)c2ccccc2)CC1 | i | i | 8.5* | i | 62* | -88*
COc1ccc2nc(NC3=NCCC3)sc2c1 | i | i | 6.5* | i | 54* | -45*
SMILES | CHT inh | TMEM16A act | CHT PAM | ANO1 block | CHT activ conf | HEK293 MP dye
O=C1Nc2ccc(S(=O)(=O)N3CCCCCC3)c3cccc1c23 | i | i | i | i | · | ·
CCCCn1c(N)c(N(CCOC)C(=O)CC2CCCCC2)c(=O)[nH]c1=O | · | i | · | · | · | ·
CN(C)CCCn1c(NCc2ccc3c(c2)OCO3)nc2ccccc21 | i | i | i | i | 35* | -50*
CCOC(=O)N1CCN(c2c(NCc3ccc(F)cc3)c(=O)c2=O)CC1 | i | i | i | i | 4 | i
COc1ccc(C(=O)C[n+]2ccccc2/C=N/O)cc1 | i | i | i | i | 19* | -25*
CCC1=C(CC2NCCc3ccccc32)CC2c3cc(OC)c(OC)cc3CCN2C1 (stereo unspecified) | · | i | · | · | · | ·
CN(C)c1ccc(/C=C/c2cc[n+](C)cc2)cc1 | i | i | 6.5* | i | 34* | i
N#Cc1c(N)oc(-c2ccco2)c1-c1ccco1 | i | i | 8.2* | i | 10* | i
CC(=O)N(c1ccc(Cl)cc1)c1cn(C(C)=O)c2ccccc12 | i | i | i | i | · | ·
COc1ccc(Cl)cc1C(=O)N1CCC2(CC1)CC(=O)c1ccccc1O2 | i | i | 9.6* | i | 4 | i
C=CC[n+]1c(-c2ccc(OC)c(OC)c2)csc1NNC(=O)Nc1ccccc1 | i | i | i | 100* | 8 | i
CCOC(=O)c1sc2nccc(N(C)C)c2c1N=CN(C)C | i | i | 7.2* | i | 60* | -52*
Cc1cccc(Cl)c1OCCCn1ccnc1 | i | i | i | i | · | ·
CC(C)CC(COCc1ccc([N+](=O)[O-])cc1)N1CCN(C(=O)c2ccc(C(F)(F)F)cc2)CCC1=O (stereo unspecified) | i | i | i | i | 29* | i
CC12CN(C(=O)c3ccc([N+](=O)[O-])cc3)CC(C)(CN(C(=O)c3ccc([N+](=O)[O-])cc3)C1)C2=O | i | · | i | i | · | ·
OC1(c2ccccc2)CC(c2ccccc2)c2ccccc2O1 (stereo unspecified) | · | i | · | · | · | ·
c1ccc(N2CCN(c3ccc4nncn4n3)CC2)nc1 | i | i | 9.7* | i | 66* | -58*
COc1cc2c(cc1NC(=O)COCC(=O)O)oc1ccccc12 | i | i | i | i | 46* | -45*
Cc1nn2cnc3sc4c(c3c2nc1=O)CCCC4 | i | i | 6.6* | i | 40* | -46*
CCCn1c(NCc2ccc3c(c2)OCO3)nc2ccccc21 | i | i | i | i | 20* | -24*
Cc1sc2ncnc(NCCCn3ccnc3)c2c1C | i | i | i | i | 48* | -51*
CS(=O)(=O)N1CCN(c2ccc([N+](=O)[O-])c(NCCN3CCOCC3)c2)CC1 | i | i | i | i | 32* | -40*
